# ELG1 genotox = inducers of genotoxicity in HEK293T ELG1-luciferase cells. HEK293T ELG1-luciferase reporter, luminescence, 16 h. Potency, µM (doses to about 46 µM), for inactives: at the highest dose activity change, positive = activation, actives largely listed as activators. actives 1.3% (n = 330,000). AID 504466; note: % of control where 0% means no effect; nearly all actives have a fitted effect of over 60% in size
#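 ELG1-luciferase HEK293T cells, 2,000/well; compound pinned in; 16 hr, 37 °C, 5% CO2; ONE-Glo, 30 min RT; luminescence on CCD imager.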
# KinaseGlo FLuc = blocks Kinase-Glo luciferase, a counter-screen artifact | Q27757 | Kinase-Glo luciferase, ATP luminescence, 8 min | Potency, µM (highest dose often 38.3 µM), for inactives: top-dose activity change, negative = inhibition, usual class: inhibitors | actives 0.28% (n = 200,000) | AID 1379; note: % is set by controls: 0 for no effect and ±100 for the full control effect; nearly all actives have a fitted effect of over 60% in size
#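 Kinase-Glo luciferase light output from ATP and luciferin was measured with 10 uM ATP, within the enzyme's linear range. Buffer: 50 mM imidazole pH 7.2, 50 mM KCl, 7 mM MgCl2, 0.01% Tween 20, 0.05% BSA; luminescence read after 8 min at ambient temperature.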
# NPC1 promoter act = activators of NPC1 promoter; Huh7 NPC1 promoter luciferase reporter, 24 h; Potency, µM (titrated, usually from 9.22 µM), inactives show top-dose activation, most hits filed as activators; actives 2.4% (n = 320,000); AID 485313; note: % of control where 0% means no effect; nearly all actives have a fitted effect of over 60% in size
#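 Luminescence from an NPC1 promoter-driven luciferase reporter in stably transfected Huh7 cells was measured after 24 h compound treatment at 37 °C, followed by 10 min ambient incubation with luciferase detection reagent.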
# SMN2 splice up = SMN2 splice variant enhancement. HEK293 SMN2-luciferase splicing reporter, luminescence, 30-36 h. Potency, µM (top dose mostly 46.1 µM), inactives show top-dose activity change, positive = activation, usual class: activators. actives 2.8% (n = 210,000). AID 1458; note: % of control where 0% means no effect; nearly all actives have a fitted effect of over 55% in size
#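 HEK293 cells carry an SMN2 […]–luciferase reporter in which exon 7 inclusion puts luciferase in frame. Cells were plated 10-12 h before compound addition, then incubated 30-36 h at 37C. ONE-Glo luminescence was read; sodium butyrate at 4.5 mM final served as control.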
# FLuc counter = inhibits or activates purified firefly luciferase, miR-21 counter-screen. P08659. purified FLuc, Km substrates, luminescence inhibition. Potency, µM (doses to about 57.5 µM), without a hit: at the highest dose activity change, negative = inhibition, usual class: inhibitors. actives 6.9% (n = 360,000). AID 588342;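 note: plate controls were vehicle for no effect and reference inhibitor for full effect; nearly all actives have a fitted effect of over 55% in size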
# Target sequence (P08659 whole entry, looked up): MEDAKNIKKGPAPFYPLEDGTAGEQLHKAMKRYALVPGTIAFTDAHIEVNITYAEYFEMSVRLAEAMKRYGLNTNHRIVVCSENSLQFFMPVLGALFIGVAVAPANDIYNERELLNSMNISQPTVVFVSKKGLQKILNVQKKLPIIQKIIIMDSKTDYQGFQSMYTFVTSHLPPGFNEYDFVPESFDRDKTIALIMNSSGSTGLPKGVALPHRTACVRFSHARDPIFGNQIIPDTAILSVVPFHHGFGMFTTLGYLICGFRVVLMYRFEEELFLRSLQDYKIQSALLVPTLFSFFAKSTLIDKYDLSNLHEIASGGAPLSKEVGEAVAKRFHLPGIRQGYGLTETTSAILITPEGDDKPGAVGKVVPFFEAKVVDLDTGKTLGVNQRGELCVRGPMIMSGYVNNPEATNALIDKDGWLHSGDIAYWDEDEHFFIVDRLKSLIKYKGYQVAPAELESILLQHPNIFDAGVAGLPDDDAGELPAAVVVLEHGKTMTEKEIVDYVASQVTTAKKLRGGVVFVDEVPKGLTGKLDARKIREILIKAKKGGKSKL
#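 Purified P. pyralis luciferase, 10 nM final, with Km-level 10 uM D-luciferin and 10 uM ATP in 50 mM Tris acetate pH 7.5, 10 mM Mg acetate, 0.01% Tween-20, 0.05% BSA; 6-point qHTS titration about 60 µM downward; luminescence read.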
# Rab9 promoter act = Rab9 promoter activation; Huh7 Rab9 promoter-luciferase reporter, luminescence, 24 h; Potency, µM (series often up to 9.22 µM), for inactives: top-dose activation, negative = inhibition, actives largely listed as activators; actives 2.8% (n = 320,000); AID 485297; note: % of control where 0% means no effect; nearly all actives have a fitted effect of over 60% in size
#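 Rab9 promoter-driven luciferase in stably transfected Huh7 cells; 1500 cells/well rested 2 h, exposed to compound in DMSO for 24 h at 37 °C, 5% CO2. Luminescence read 10 min after adding luciferase reagent at ambient temperature.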
# * hit, by the source's call; ? = inconclusive; . = not tested or not shown; [ ] = remark or other dose. Shown are actives, neighbours in structure and some others; about 7.5% of the full set was active somewhere. Calls come from the whole dose curve; as a rule, active = well fitted curve in the direction sought with a large enough effect; inconclusive = small, poorly fitted or top-dose-only effect, or another doubt; inactive = no such curve, though single readings can be large; an effect the other way counts as inactive or inconclusive. Potency is the fitted concentration of half-maximal effect.
SMILES,ELG1 genotox,KinaseGlo FLuc,NPC1 promoter act,SMN2 splice up,FLuc counter,Rab9 promoter act
COc1ccc(Cl)cc1C(=O)O/N=C(\N)c1ccccn1,?,.,4µM*,.,?,13%
COc1cn(-c2ccccc2)nc1C(=O)Nc1ccc(C)cc1Cl,27%,.,1%,.,6.7µM*,14%
O=C(COc1ccc(Cl)cc1)Nc1ncc([N+](=O)[O-])s1,?,4%,0.56µM*,?,4.3µM*,?
COC(=O)c1c(N)sc(Cc2ccccc2)c1C,0%,0%,-2%,.,-6%,1%
Cc1noc(C)c1COc1cccc(C(=O)Nc2ccc(Br)cc2F)c1,8%,.,.,.,.,.
O=C(CCc1nnc(CCc2c[nH]c3ccccc23)o1)NC1CCC1,?,.,?,.,21µM*,3.5µM*
Cc1ccc(N/N=C(\C#N)C(=N)N2CCCCCC2)cc1,1.8µM*,-1%,0.5µM*,2.2µM*,2.7µM*,0.79µM*
COc1cccc(C(=O)Nc2nc3c(s2)CN(C)CC3)c1,18%,-22%,?,11%,19µM*,?
O=C(Nc1ccc(N2CCOCC2)cc1)c1ccncc1,8%,-3%,1%,3%,?,18%
O=C(N/N=C/c1ccc(OC(=O)c2ccccc2Br)cc1)c1ccccn1,2%,.,1%,.,3%,-1%
Cn1cccc1C(=O)OCc1cc(-c2ccco2)on1,?,.,3.5µM*,.,24µM*,3.2µM*
COc1ccc(C(=O)/C=C/c2ccc(N(C)C)cc2)c(OC)c1,?,.,-7%,.,11µM*,-2%
O=C(CN1CCCCC1)N/N=C/c1ccc(Cl)cc1,3%,.,-1%,.,-13%,7%
COc1cc(/C=N/NC(=O)c2ccc3c(c2)OCCO3)cc(Cl)c1O,10%,.,22%,.,13µM*,2%
O=C(COc1ccc(Cc2ccccc2)cc1)c1ccc(F)cc1,9%,0%,27%,3%,8.5µM*,24%
Cc1cccc(NC(=O)N2CCCCCC2)c1,?,.,25%,.,?,?
COc1ccc(/C=C2\CCC(C3CCCC3)C2=O)c(OC)c1 (stereo not given),8%,.,25%,.,21µM*,13%
O=C(O)/C=C/c1ccc([N+](=O)[O-])o1,0%,7%,-4%,6%,3%,-4%
Cc1nc2ccc(NC(=O)c3ccc(Cl)nc3)cc2s1,1%,.,14%,.,?,21%
O=C(CCC1CCCCC1)Nc1nncs1,1%,.,-1%,.,1%,3%
Cc1cc(C)n2nc(CNS(=O)(=O)c3ccccc3)nc2n1,.,.,.,-2%,-1%,.
O=C(O)c1cc(-c2ccc3ccccc3n2)nc2ccccc12,?,.,?,.,0.6µM*,2.8µM*
COc1ccc(OCCSc2nc3nc(C)cc(C)n3n2)cc1,2%,-2%,-2%,-3%,-7%,-3%
CCc1nnc(/N=C/c2c(O)n(-c3ccc(Cl)cn3)c(=O)c3ccccc23)s1,-2%,-1%,2%,-6%,2.7µM*,0%
O=C(Nc1ccccc1)C1COc2ccccc2O1 (stereo not given),16%,.,25%,.,-15%,10%
Cc1cc(C)nc(NC(=O)/C=C/c2ccccc2Cl)c1,?,1%,?,13µM*,3µM*,?
COc1ccc(NC(=O)c2c(NC(=O)C(F)(F)F)sc3c2CCCCC3)cc1,.,.,.,-56%,13µM*,.
CC(=O)c1ccc(NC(=O)c2noc3c2CSc2ccccc2-3)cc1,.,.,.,.,-1%,.
COc1ccc(/C=N/Nc2nc3ccccc3c(=O)n2-c2ccccc2)cc1OC,10%,-25%,18%,-9%[1.84 µM],1.9µM*,?
O=C(Nc1nc(=O)c2ccccc2s1)c1ccc(F)cc1,?,-3%,?,14µM*,2.1µM*,3.2µM*

# Screening data from PubChem.
